From PubChem BioAssay
BL2 CD40 inh: inhibitors of CD40-induced NF-kB signaling, primary screen, BL2 cells, luciferase reporter, single point. 0.94% of 83,000 active. inhibition, % at 10 µM. CD40L-induced, 4 h;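 active = mean inhibition of at least 50% with a set share of replicates also reaching that level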;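 note: 0% = neutral control wells and 100% = IKK inhibitor VII at 50 µM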
The depositor's hits bear a star; ! = a repeat was not active; [ ] = another dose, or the depositor's remark. Shown is part of a subset that was picked to be rich in hits.

SMILES	BL2 CD40 inh
CC(C)Sc1nc2c(c(=O)n(C)c(=O)n2C)n1C	10.6
COc1ccc2c3c(n(C)c2c1)[C@H](CO)N(S(C)(=O)=O)CC31CCN(Cc2nccs2)CC1	-5.5[25 µM]
O=C(C[C@@H]1C[C@@H]2c3cc(NC(=O)c4ccc5c(c4)OCO5)ccc3O[C@@H]2[C@H](CO)O1)NCc1ccccn1	-7.4[25 µM]
CCNC(=O)c1cc2c(c(-c3cccc(-c4cc5ccccc5o4)c3)n1)[C@@H](CCO)N(C(=O)NC(C)C)C2	-23.1
O=C(c1ccccc1)N1C[C@@H]2[C@H](c3ccccc31)[C@H](CO)N2C(=O)c1cccc(F)c1	2.9
N#C[C@@H]1[C@H](c2ccccc2-c2ccccc2F)[C@H](CO)N1C(=O)Cc1ccccc1	-0.1[25 µM]
N#C[C@H]1[C@@H](c2ccccc2-c2ccc(F)cc2)[C@@H](CO)N1C(=O)NC1CCCC1	8.7
COc1ccccc1CNC(=O)C[C@@H]1C[C@H]2c3cc(NS(=O)(=O)c4ccc(F)cc4)ccc3O[C@H]2[C@@H](CO)O1	-7.1[25 µM]
C[C@H](CO)N1C[C@H](C)[C@@H](CN(C)S(=O)(=O)c2ccccc2)Oc2ccc(NC(=O)Nc3ccccc3)cc2C1=O	0.6
Cc1nc(N2[C@H](CO)[C@H](c3ccccc3)[C@H]2CNCC2CCCC2)sc1C	19.3
O=C(O)C[C@@H]1C[C@H]2c3cc(NC(=O)Nc4ccc(C(F)(F)F)cc4)ccc3O[C@H]2[C@H](CO)O1	9.9[25 µM]
COc1ccc(C(=O)Nc2ccc3c(c2)C(=O)N(C)[C@@H]2CC[C@H](CC(=O)NCC4CC4)O[C@H]2CO3)cc1	-18.2[25 µM]
CC1CCC(NC(=O)COC(=O)CSc2ccc(C(N)=O)cc2[N+](=O)[O-])CC1 (stereo unspecified)	6.5
c1ccc(-c2nc(N3CCCCCC3)c3ccccc3n2)nc1	52.6*
C[C@H](CO)N1C[C@H](C)[C@@H](CN(C)C(=O)NC2CCCCC2)OCc2ccccc2-c2ccccc2C1=O	-10.7[25 µM]
O=C(Nc1nccs1)c1cc2c(s1)CCCCC2	91.7*
COc1ccccc1-c1ccc([C@H]2[C@@H](C#N)N(C(=O)C3CCOCC3)[C@H]2CO)cc1	-26.0[25 µM]
COc1ccc2oc(C(=O)NCCc3ccccc3)c(C)c2c1	58.0*
Cn1cnnc1SCc1ccc(-c2ccc(Br)cc2)o1	80.0*
COc1ccccc1-c1ccc2n(c1=O)C[C@@H]1[C@@H](CO)[C@H](C(=O)NCC3CC3)N(S(C)(=O)=O)[C@H]21	17.3[25 µM]
CCCNC(=O)[C@H]1[C@H](CO)[C@H]2Cn3c(ccc(C4=CCCC4)c3=O)[C@@H]1N2C(=O)C1CC1	-14.6[25 µM]
CN1C(=O)c2cc(NS(C)(=O)=O)ccc2OC[C@@H]2O[C@@H](CC(=O)NCc3ccccc3)CC[C@@H]21	-9.6[25 µM]
CC(C)NC(=O)N1[C@H](CO)[C@H](c2ccc(C#CC3CCCC3)cc2)[C@@H]1C#N	-20.4
COc1ccc(-c2cnc3c(c2)C(=O)N([C@H](C)CO)C[C@@H](C)[C@@H](CN(C)C(=O)Nc2c(C)noc2C)O3)cc1	64.8*[25 µM]
N#Cc1ccccc1COC(=O)c1cc(S(=O)(=O)N2CCOCC2)ccc1F	11.5
SMILES	BL2 CD40 inh
Cn1cnnc1SCc1ccc(C(=O)NN)cc1	3.4
CCCC(C)Sc1nc2c([nH]1)c(=S)n(C)c(=O)n2C (stereo unspecified)	93.3*
Cn1cnnc1SCc1ccc(F)c2ccccc12	2.3
CCCCC[C@H](O)/C=C/[C@@H]1[C@@H](C/C=C\CCCC(=O)OC)[C@@H](O)C[C@H]1O	45.0*
Cc1noc(C)c1S(=O)(=O)N(C)C[C@H]1OCc2ccccc2-c2c(n(C)c3ccccc23)C(=O)N([C@H](C)CO)C[C@@H]1C	33.9[25 µM]
Cc1cc(NCCN2CCOCC2)n2c(nc3ccccc32)c1C#N	3.2
Cc1ccc(OC(=O)N(C)C[C@@H]2OCc3ccccc3-c3ccccc3C(=O)N([C@@H](C)CO)C[C@@H]2C)cc1	-3.6[25 µM]
O=C(Nc1cc(F)ccc1F)N1CC(=O)N2[C@H](C1)[C@@H](c1ccc(C#CC3CCCC3)cc1)[C@@H]2CO	2.4
CN1C[C@H](O)COC[C@@H]2O[C@H](CC(=O)NC3CCCC3)CC[C@H]21	2.8[25 µM]
Cc1ccc(NC(=O)c2ccc3c(c2)OCCO3)nc1	63.8*
Cc1noc(C)c1NC(=O)N[C@H]1CC[C@@H](CCNC(=O)C2CCCCC2)O[C@H]1CO	-5.0
C[C@H](CO)N1C[C@H](C)[C@@H](CN(C)C(=O)NC2CCCC2)Oc2cc(-c3cncnc3)ccc2S1(=O)=O	-12.0[25 µM]
Cc1ccc(-c2ccc([C@H]3[C@H](CO)N4C(=O)CN(C(=O)NC(C)C)C[C@@H]34)cc2)cc1	-13.9[25 µM]
Cc1ccc(-c2nnc(NC(=O)c3ccc([N+](=O)[O-])o3)o2)c(C)c1	-4.0
CCC(=O)N1[C@@H](CO)[C@@H](c2ccc(-c3ccccc3)cc2)[C@@H]1CN(C)C(C)=O	4.3
COc1ccc2oc(C(=O)NCC(c3ccco3)N(C)C)c(C)c2c1 (stereo unspecified)	0.7
C[C@@H]1CN([C@H](C)CO)C(=O)Cc2cc(NS(=O)(=O)c3ccccc3)ccc2O[C@H]1CN(C)Cc1ccc(Cl)c(Cl)c1	42.2
CCCC(=O)NC1=C(Cl)C(=O)c2ccccc2C1=O	106.8*
CNc1ccc(C(=O)c2ccccc2C(=O)O)cc1[N+](=O)[O-]	0.5
CC(=O)NC12CC3CC(C1)CC(C(=O)OCC(=O)c1ccc4c(c1)OCCO4)(C3)C2	59.3*
COc1ccc2c3c(n(C)c2c1)[C@H](CO)N(C(C)=O)CC31CCN(C(=O)Nc2ccccc2F)CC1	11.8[25 µM]
CCCNC(=O)c1cc2c(c(-c3cccc(-c4cc5ccccc5o4)c3)n1)[C@H](CCO)N(C(=O)NC(C)C)C2	55.8*[25 µM]
COc1ccc(S(=O)(=O)N(C)C[C@H]2OCCCC[C@@H](C)Oc3ccc(NC(=O)Nc4ccc(F)cc4)cc3C(=O)N([C@H](C)CO)C[C@@H]2C)cc1	1.2
O=C(Nc1ccc2c(c1)[C@H]1C[C@@H](CC(=O)N3CCc4ccccc4C3)O[C@@H](CO)[C@H]1O2)c1ccc2c(c1)OCO2	-6.2[25 µM]
CCS(=O)(=O)Nc1ccc2c(c1)C(=O)N(C)[C@H]1CC[C@@H](CC(=O)NCc3ccc(OC)cc3)O[C@H]1CO2	-3.7[25 µM]
SMILES	BL2 CD40 inh
CC(C)NC(=O)N1[C@H](C#N)[C@@H](c2ccc(C#CC3CCCCC3)cc2)[C@H]1CO	2.2
N#CCC(=O)Nc1ccc(C(=O)OCC(=O)c2ccc3c(c2)OCO3)cc1	-63.4
[O-]C(=C(C(=S)Nc1cccc2ccccc12)[n+]1ccccc1)c1ccc2c(c1)OCCO2	55.2*
CCCCn1c(=N)n(CC(=O)O)c2ccccc21	6.4
CO[C@@H]1CC[C@H]2CCN(C)C(=O)[C@H](C)CN(C)C(=O)c3cc(C#N)ccc3OC[C@@H]1O2	4.3[25 µM]
c1ccc(-c2ccccc2OCCOCCN2CCCCC2)cc1	7.0
c1ccc2c(c1)Sc1ccccc1-n1cnnc1-2	0.5
CCc1cnc(N2[C@@H](C#N)[C@@H](c3ccc(C#CCC4CCCC4)cc3)[C@@H]2CO)s1	15.7[25 µM]
C[C@H](CO)N1C[C@H](C)[C@H](CN(C)S(=O)(=O)c2ccc(Cl)cc2)Oc2c(NC(=O)Nc3ccc(F)cc3)cccc2C1=O	85.1*[25 µM]
CC(C)NC(=O)Nc1ccc2c(c1)CC(=O)N(C)C[C@@H](C)[C@@H](CN(C)S(C)(=O)=O)O2	-5.5
